The text below walks through data of the supplement of paper PMC3414501.

Structures can show the parent of a compound that is named as a salt.

For test [1], the system named is S. cerevisiae SK1 pCDA2-eGFP (USY613), sporulating. Briefly: CDA2-GFP sporulation assay sensitivity score (z-score vs DMSO controls); higher = stronger inhibition of sporulation, active = hit call of the paper.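 Further: active if sensitivity score above 5.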
For test [2], the system named is S. cerevisiae AD1-9 (efflux-pump deficient), vegetative growth in YPD. Briefly: growth sensitivity score (doubling time z-score vs DMSO controls); higher = slower growth, strongly negative scores also mark growth inhibition (complete suppression), active = hit call of the paper. Put shortly: (§1)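 Rich medium in microtiter plates was seeded with Saccharomyces cerevisiae strains BY4741 and AD1-9 at an OD600 of 0.065, and compounds were added as a 1:100 dilution of DMSO stock. A Tecan GENios reader recorded optical density every 15 min for 24 hours, with eight solvent-only wells in each experiment. Average doubling time was the time to reach a set generation point divided by generation number. The growth sensitivity score was the compound mean minus the solvent-only mean, divided by the solvent-only standard deviation.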

Test [3] deals with S. cerevisiae BY4741 (wild-type), vegetative growth in YPD. Described as above. Put shortly: as §1
Setting [4] is: stock concentration (mM, diluted 1:100): 10.
The mark [5] stands for this setting: stock concentration (mM, diluted 1:100): 9.
Where [6] appears, read: stock concentration (mM, diluted 1:100): 9.7.
Setting [7] is: stock concentration (mM, diluted 1:100): 8.7.
Where [8] appears, read: stock concentration (mM, diluted 1:100): 10.1.
Where [9] appears, read: stock concentration (mM, diluted 1:100): 8.6.
[10] abbreviates: stock concentration (mM, diluted 1:100): 7.7.

For `Oc1ccc2c3c1O[C@H]1[C@@H](O)CC[C@@]4(O)[C@@H](C2)N(CC2CCC2)CC[C@]314` [Nalbuphine], in test [1] (setting [4]), the “CDA2-GFP sporulation assay sensitivity score” value is -0.4 (inactive). For the same compound, the figures for the growth sensitivity score in test [2] (setting [4]) and in test [3] (setting [4]) were -1.74 (inactive) and -0.96 (inactive), respectively.
`CNC1CC(c2ccc(Cl)c(Cl)c2)c2ccccc21` (centres undefined) [Indatraline]: in test [1] (setting [4]), the “CDA2-GFP sporulation assay sensitivity score” value is 2.43 (inactive).
In the case of `c1ccc2c(c1)Nc1ccccc1S2` [Phenothiazine], the “CDA2-GFP sporulation assay sensitivity score” value in test [1] (setting [4]) is 3.38 (inactive). Besides, the results for the growth sensitivity score in test [2] (setting [4]) and in test [3] (setting [4]) were 11.7 (active) and 5.99 (active), respectively.
`Cc1ncc2n1-c1ccc(Cl)cc1C(c1ccccc1F)=NC2` [Midazolam hydrochloride]: the “CDA2-GFP sporulation assay sensitivity score” value in test [1] (setting [5]) was 6.54 (active). Moreover, the growth sensitivity score in test [2] (setting [5]) is 12.1 (active); in test [3] (setting [5]), 0.95 (inactive).
Take `CN1CCC(c2ccc(F)cc2)C(COc2ccc3c(c2)OCO3)C1` (centres undefined) [Methyl paroxetine]: the “CDA2-GFP sporulation assay sensitivity score” value in test [1] (setting [6]) was 0.37 (inactive). In addition, the growth sensitivity score in test [2] (setting [6]) was 35 (active); in test [3] (setting [6]) it was 2.48 (active).
Consider `C[C@]12CC[C@H](O)CC1=CC[C@@H]1[C@@H]2CC[C@]2(C)C(=O)CC[C@@H]12` [Dehydroepiandrosterone], for which the “CDA2-GFP sporulation assay sensitivity score” value in test [1] (setting [4]) is 15.7 (active). Also, the figures for the growth sensitivity score in test [2] (setting [4]) and in test [3] (setting [4]) were 70.9 (active) and 7.64 (active), respectively.
In the case of `CNC(=O)Oc1ccc2c(c1)[C@]1(C)CCN(C)[C@@H]1N2C` [Physostigmine], the “CDA2-GFP sporulation assay sensitivity score” value in test [1] (setting [4]) is 0.21 (inactive). Moreover, the figures for the growth sensitivity score in test [2] (setting [4]) and in test [3] (setting [4]) were -0.52 (inactive) and -1.51 (inactive), respectively.
Regarding `CC(C)[C@]12O[C@H]1[C@@H]1O[C@]13[C@]1(O[C@H]1C[C@H]1C4=C(CC[C@@]13C)C(=O)OC4)[C@@H]2O` [Triptolide], in test [1] (setting [4]), the “CDA2-GFP sporulation assay sensitivity score” value is -1.02 (inactive). Besides, the growth sensitivity score was -2.17 in test [2] (setting [4]) and -0.92 (inactive) in test [3] (setting [4]).
Consider `CC(NC(C)(C)C)C(=O)c1cccc(Cl)c1` (centres undefined) [Bupropion hydrochloride], for which, in test [1] (setting [7]), the “CDA2-GFP sporulation assay sensitivity score” value is 3.2 (inactive). The results for the growth sensitivity score in test [2] (setting [7]) and in test [3] (setting [7]) were -0.08 (inactive) and -0.87 (inactive), respectively.
Turning to `O=C1CN=C(c2ccccc2)c2cc([N+](=O)[O-])ccc2N1` [Nitrazepam], in test [1] (setting [4]), the “CDA2-GFP sporulation assay sensitivity score” value was -0.69 (inactive). Moreover, the growth sensitivity score in test [2] (setting [4]) was 8.16 (active); in test [3] (setting [4]) it was 2.01 (active).
Consider `Oc1ccc2c3c1O[C@H]1c4[nH]c5ccccc5c4C[C@@]4(O)[C@@H](C2)N(CC2CC2)CC[C@]314` [Naltrindole], for which the “CDA2-GFP sporulation assay sensitivity score” value in test [1] (setting [4]) was 3.11 (inactive). For the same compound, the growth sensitivity score in test [2] (setting [4]) is -3.12; in test [3] (setting [4]), -1.11 (inactive).
On the same counts, the results for `c1ccc2c3c([nH]c2c1)CNCC3` [Tryptoline] are 11.7 (active), -1.27 (inactive) and -1.07 (inactive).
For `C[C@]12CC[C@H](O)CC1=CC[C@@H]1[C@@H]2CC[C@@]2(C)[C@H]1CC[C@]2(C)O` [Methylandrostenediol], the “CDA2-GFP sporulation assay sensitivity score” value in test [1] (setting [8]) was 0.44 (inactive). Further, the growth sensitivity score in test [2] (setting [8]) was 15.1 (active); in test [3] (setting [8]), 0.35 (inactive).
Consider `C#CCN(C)[C@H](C)Cc1ccccc1` [Selegiline], for which the “CDA2-GFP sporulation assay sensitivity score” value in test [1] (setting [4]) is -0.13 (inactive). Further, the growth sensitivity score in test [2] (setting [4]) was -1.83 (inactive); in test [3] (setting [4]), 0.07 (inactive).
For the compound `NC(=O)C[S+]([O-])C(c1ccccc1)c1ccccc1` (centres undefined) [Modafinil], the “CDA2-GFP sporulation assay sensitivity score” value in test [1] (setting [4]) was -0.48 (inactive). Further, the growth sensitivity score in test [2] (setting [4]) is -1.24 (inactive); in test [3] (setting [4]), -1.13 (inactive).
In the case of `C[C@]12Cc3c[nH]nc3C[C@@H]1CC[C@@H]1[C@@H]2CC[C@@]2(C)[C@H]1CC[C@]2(C)O` [Stanozolol], the “CDA2-GFP sporulation assay sensitivity score” value in test [1] (setting [4]) is -4.38 (inactive). The growth sensitivity score in test [2] (setting [4]) was 9.25 (active); in test [3] (setting [4]), 1.13 (inactive).
In the case of `CCOC(=O)C1(c2ccccc2)CCN(CCC(C#N)(c2ccccc2)c2ccccc2)CC1` [Diphenoxylate], the “CDA2-GFP sporulation assay sensitivity score” value in test [1] (setting [9]) is 1.47 (inactive). Besides, the growth sensitivity score is 5.75 (active) in test [2] (setting [9]) and -0.94 (inactive) in test [3] (setting [9]).
Turning to `CN1C(=O)CN=C(c2ccccc2)c2cc(Cl)ccc21` [Diazepam], in test [1] (setting [4]), the “CDA2-GFP sporulation assay sensitivity score” value is 4.97 (inactive). The growth sensitivity score in test [2] (setting [4]) is 5.55 (active); in test [3] (setting [4]), 2.97 (active).
Take `CCN(C(C)=O)c1cccc(-c2ccnc3c(C#N)cnn23)c1` [Zaleplon]: the “CDA2-GFP sporulation assay sensitivity score” value in test [1] (setting [4]) is 6.36 (inactive). Further, the figures for the growth sensitivity score in test [2] (setting [4]) and in test [3] (setting [4]) were -0.13 (inactive) and -0.43 (inactive), respectively.
On the same counts, the results for `C[C@]12CCC(=O)C=C1CC[C@@H]1[C@@H]2CC[C@@]2(C)[C@H]1CC[C@]2(C)O` [Methyltestosterone] are 3.87 (inactive), 32.3 (active) and 3.83 (active).
As for `CS(=O)(=O)Nc1ccc(Cc2noc(-c3ccc4[nH]cc(CCN)c4c3)n2)cc1`, the “CDA2-GFP sporulation assay sensitivity score” value in test [1] (setting [4]) was 2.55 (inactive). In addition, the results for the growth sensitivity score in test [2] (setting [4]) and in test [3] (setting [4]) were -0.07 (inactive) and 0.39 (inactive), respectively.
Regarding `C[N+]1(C)CCN(c2ccccc2)CC1` [Dimethylphenylpiperazinium Iodide], the “CDA2-GFP sporulation assay sensitivity score” value in test [1] (setting [4]) is -0.6 (inactive). Also, the growth sensitivity score was -0.59 (inactive) in test [2] (setting [4]) and -0.67 (inactive) in test [3] (setting [4]).
`C[C@H]1CCC[C@H](O)CCCCCc2cc(O)cc(O)c2C(=O)O1` [Zeranol]: in test [1] (setting [4]), the “CDA2-GFP sporulation assay sensitivity score” value was -2.75 (inactive). The growth sensitivity score in test [2] (setting [4]) is 18.3 (active); in test [3] (setting [4]), 1.77 (inactive).
Regarding `CCC(COC(=O)c1cc(OC)c(OC)c(OC)c1)(c1ccccc1)N(C)C` (centres undefined) [Trimebutine maleate], in test [1] (setting [10]), the “CDA2-GFP sporulation assay sensitivity score” value is 0.35 (inactive). The figures for the growth sensitivity score in test [2] (setting [10]) and in test [3] (setting [10]) were 3.33 (active) and 0.59 (inactive), respectively.
On to `NCCc1ccccn1` [2-(2-aminoethyl)pyridine], for which the “CDA2-GFP sporulation assay sensitivity score” value in test [1] (setting [4]) is -1.07 (inactive). Also, the growth sensitivity score is -0.62 (inactive) in test [2] (setting [4]) and -1.35 (inactive) in test [3] (setting [4]).
For the compound `N=C(NCc1ccc(Cl)cc1)SCCCc1c[nH]cn1` [Clobenpropit], the “CDA2-GFP sporulation assay sensitivity score” value in test [1] (setting [4]) is 1.25 (inactive). In addition, the growth sensitivity score in test [2] (setting [4]) was 0.21 (inactive); in test [3] (setting [4]), 0.09 (inactive).
As to `O=C(O)C(Cl)Cl` [Dichloroacetic acid], in test [1] (setting [4]), the “CDA2-GFP sporulation assay sensitivity score” value was 1.21 (inactive). Moreover, the growth sensitivity score is 0.15 (inactive) in test [2] (setting [4]) and -0.8 (inactive) in test [3] (setting [4]).
